The structures appear in SMILES notation. The whole screen tested about 3,400 compounds, of which about 840 (25%) were called active. Not shown: some 11% with an inconclusive outcome.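 How the source made its calls: active means fitted half-maximal concentration of signal decrease at or below twice the sample's top tested concentration; inconclusive means flat curve between -70 and -30 percent, or poor fit; inactive means flat within 30 percent, signal rise, or potency above limit.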 These entries were drawn from the full list. Entries with a potency or affinity are not part of this list.

The nature of the assay: T. gondii growth inhibition with IFN-gamma, dose response, cell-based, ME49Luc, HeLa, luciferase, 72 h (AID 1259418). Particulars: T. gondii ME49Luc in IFN-y HeLa, hits give low values, -100% = high-dose IFN-γ control wells; at 19.5 µM unless noted.
With `O=C(NC1CCCC1)N1CCCCN2[C@H](CO)[C@@H](c3ccc(-c4cccnc4)cc3)[C@H]2C1`, the max activity was 11.4% (inactive).

`O=C(NC1CCCC1)N1CCCCN2[C@@H](CO)[C@@H](c3ccc(-c4cccnc4)cc3)[C@@H]2C1`: the max activity is 33.9% (inactive).

As to `COc1ccc(-c2nc(NC(C)CCc3ccccc3)c3ccccc3n2)cc1` (stereo not drawn), the max activity was 13.7% (inactive).

With `CCOc1ccc(S(=O)(=O)N2CCc3nc(-c4ccc(OC)cc4)sc3C2)cc1`, the max activity was -25.8% [at 0.16 µM] (inactive).

On to `Cc1nc(-c2ccc(F)cc2)sc1-c1ccc(SCc2ccccc2F)nn1`, for which the max activity was -39.8% (inactive).

Regarding `Clc1ccc(-c2nc(NCCCN3CCc4ccccc4C3)c3ccccc3n2)cc1`, the max activity was -15.5% [at 0.16 µM] (inactive).

Take `Cc1nc(OCC(=O)Nc2ccc(F)c(Cl)c2)c2ccccc2n1`: the max activity is 21% [at 0.68 µM] (inactive).

On to `COC(=O)/C=c1\sc2nc(=O)c(C)nn2c1=O`, for which the max activity is 25.1% [at 10 µM] (inactive).

In the case of `Cc1nc(-c2ccc(F)cc2)sc1-c1ccc(SCc2ccc(Cl)cc2Cl)nn1`, the max activity was -14.7% [at 5 µM] (inactive).

Regarding `Cc1cccc(CSc2ccc(-c3sc(-c4ccc(F)cc4)nc3C)nn2)c1`, the max activity is -11.3% [at 0.35 µM] (inactive).

Turning to `Cc1cccc(OCC(=O)Nc2ccc(-c3nc(-c4ccccc4)co3)cc2)c1C`, the max activity is -18.6% [at 2.6 µM] (inactive).

As to `COc1cccc(-c2ccc([C@H]3[C@H](CO)N4C(=O)CN(C(=O)c5cccnc5)C[C@@H]34)cc2)c1`, the max activity is 25.9% (inactive).

`Cc1ccccc1-c1ccc([C@@H]2[C@H](CO)N3C(=O)CN(C(=O)c4ccncc4)C[C@@H]23)cc1`: the max activity was 29.6% (inactive).

For `O=C(c1cnccn1)N1CC(=O)N2[C@H](CO)[C@@H](c3ccc(/C=C/c4ccccc4)cc3)[C@H]2C1`, the max activity was 28.4% (inactive).

Take `Cc1ccccc1-c1ccc([C@H]2[C@@H](CO)N3C(=O)CN(C(=O)c4ccncc4)C[C@@H]23)cc1`: the max activity is 27.7% (inactive).

Take `COc1cccc(-c2ccc([C@@H]3[C@H]4CN(C(=O)c5cccnc5)CC(=O)N4[C@H]3CO)cc2)c1`: the max activity was 12.1% (inactive).

Consider `O=C(CCC1N=C2c3ccccc3N=C(SCc3cc(=O)n4ccccc4n3)N2C1=O)NCc1ccc(F)cc1` (stereo not drawn), for which the max activity was 26.8% (inactive).

In the case of `COc1ccc(-c2noc(-c3nnn(Cc4nc(-c5ccccc5OC)oc4C)c3C)n2)cc1OC`, the max activity is 11.4% [at 0.16 µM] (inactive).

On to `COc1ccc(-c2nc3c(s2)CN(C(=O)Nc2ccc(C)cc2)CC3)cc1OC`, for which the max activity was -13% [at 0.35 µM] (inactive).

For `O=C1CCc2cc(S(=O)(=O)NCc3cccn3Cc3ccccc3F)ccc2N1`, the max activity was 12.6% (inactive).

As for `CCOC(=O)CSC1=Nc2ccccc2C2=NC(CCC(=O)NCc3ccc4c(c3)OCO4)C(=O)N12` (stereo not drawn), the max activity was 25.7% [at 2.6 µM] (inactive).

Regarding `Cc1nc(OCC(=O)Nc2ccc(Cl)c(C(F)(F)F)c2)c2ccccc2n1`, the max activity was 27.7% [at 0.35 µM] (inactive).

As for `COc1ccc(-c2nc3c(s2)CN(C(=O)Nc2cc(C)ccc2OC)CC3)cc1`, the max activity is 17% (inactive).

As to `O=C(c1cnccn1)N1CC(=O)N2[C@H](C1)[C@H](c1ccc(-c3cccc(F)c3)cc1)[C@@H]2CO`, the max activity was 32.8% (inactive).

For the compound `O=C(c1cnccn1)N1CC(=O)N2[C@H](CO)[C@@H](c3ccc(-c4cccc(F)c4)cc3)[C@H]2C1`, the max activity was 46.4% (inactive).

Consider `Cc1oc(-c2cccc(Cl)c2)nc1CN1CCN(C(=O)NC2CCCCC2)CC1`, for which the max activity was 20.5% [at 1.35 µM] (inactive).

Consider `CCOC(=O)Cc1ccc(NC(=O)Nc2ccc(-c3nc(-c4cc(C)ccc4C)co3)cc2)cc1`, for which the max activity is 5.78% (inactive).

Take `O=C(NCCc1csc(-c2ccccc2)n1)[C@H]1CSCN1C(=O)CCc1ccccc1`: the max activity is 14.8% [at 5 µM] (inactive).

Take `Cc1nc(OCC(=O)Nc2cccc(C(F)(F)F)c2)c2ccccc2n1`: the max activity was -11.8% [at 2.6 µM] (inactive).

As to `Cc1cccc(-c2nc(CN(c3ccccc3)S(=O)(=O)c3cccs3)c(C)o2)c1`, the max activity was -12.1% [at 1.35 µM] (inactive).

For the compound `Cc1ccc(N(Cc2nc(-c3cccc(C)c3)oc2C)S(=O)(=O)c2cccs2)cc1`, the max activity is -8.42% [at 0.16 µM] (inactive).

As to `CCOc1ccc(N(Cc2nc(-c3cccc(Cl)c3)oc2C)S(=O)(=O)c2cccs2)cc1`, the max activity was 19.9% (inactive).

On to `COc1ccc(-c2nc(N3CCCc4ccccc43)c3ccccc3n2)cc1`, for which the max activity is 23.2% [at 10 µM] (inactive).

For `O=C(NCCc1ccccc1)Nc1ccc(-c2nc(-c3ccccc3)co2)cc1`, the max activity is 87.9% (inactive).

As to `O=C(CC1Nc2c3ccccc3nc(=S)n2C1=O)NCc1cccc(Cl)c1` (stereo not drawn), the max activity is -20.4% [at 2.6 µM] (inactive).

As to `COc1ccc(-c2nc(N3CCN(c4ccccn4)CC3)c3ccccc3n2)cc1`, the max activity was -11.1% [at 0.35 µM] (inactive).

As for `COCC#Cc1ccc([C@H]2[C@H](CO)N3CCCCN(C(=O)NC4CCCC4)C[C@@H]23)cc1`, the max activity is 30.1% (inactive).

Consider `Cc1ccc(Nc2nc(N)nc(CN3CCc4ccccc4C3)n2)cc1`, for which the max activity is 19.9% [at 5 µM] (inactive).

As for `CCc1nc(OCC(=O)Nc2cc(F)ccc2F)c2ccccc2n1`, the max activity is 14.2% (inactive).

With `COCCn1cc2c(n1)C(CNC(=O)CS(C)(=O)=O)OCC2` (stereo not drawn), the max activity was 15.6% (inactive).

For the compound `CCc1nc(-c2ccc(C(=O)N3CCC4(CC3)OCCO4)cc2)cs1`, the max activity was 5.55% (inactive).

`O=C(c1ccc(Cn2cncn2)cc1)N1CCC(N2CCCCC2)CC1`: the max activity was 4.24% [at 10 µM] (inactive).

With `O=C(NCc1cccc(Cl)c1)c1ccc(-n2nc(C(F)(F)F)c3c2CCCC3)cc1`, the max activity is -5.33% [at 0.68 µM] (inactive).

Turning to `Cc1noc(C)c1C1CCCN1C(=O)Cn1nc(C(F)(F)F)c2c1CCCC2` (stereo not drawn), the max activity was -14% [at 0.35 µM] (inactive).

`Cc1nc(-c2cccc(-c3noc(C(=O)N4CCC5(CC4)OCCO5)n3)c2)cs1`: the max activity was 13.7% [at 2.6 µM] (inactive).

On to `Cc1ccc(C)c(N2CCN(C(=O)c3ccc(-n4nc(C(F)(F)F)c5c4CCCC5)cc3)CC2)c1`, for which the max activity was -23.2% (inactive).

As to `COc1ccc(-c2nc(N3CCN(c4cccc(C(F)(F)F)c4)CC3)c3ccccc3n2)cc1`, the max activity was 13.5% [at 5 µM] (inactive).

With `COc1ccc(-n2ncc3c(Nc4ccc(C)cc4)ncnc32)cc1`, the max activity was 28.3% [at 0.68 µM] (inactive).

For the compound `Cc1oc(-c2cccc(Cl)c2)nc1CN1CCN(C(=O)NC2CCCC2)CC1`, the max activity is 17.3% [at 10 µM] (inactive).

With `CCOc1ccc(-c2nc(CN3CCN(C(=O)NC4CCCCC4)CC3)c(C)o2)cc1`, the max activity is -13.3% [at 0.16 µM] (inactive).

Take `Cc1ccc(-c2nc(CN3CCN(C(=O)NC4CCCCC4)CC3)c(C)o2)cc1`: the max activity was 6.38% [at 5 µM] (inactive).

Regarding `COc1ccc(CN2CCc3nc(SCc4nc(-c5cccc(C)c5)oc4C)[nH]c(=O)c3C2)cc1`, the max activity is -7.54% [at 2.6 µM] (inactive).

Turning to `O=C(CN1CCC2(CC1)N=C(c1ccc(Cl)cc1)C(=O)N2)Nc1ccc2c(c1)OCO2`, the max activity is -13.7% [at 1.35 µM] (inactive).

Turning to `Cc1ccc(C)c(-c2coc(-c3ccc(NC(=O)Nc4ccc(F)cc4)cc3)n2)c1`, the max activity is -5.84% [at 0.35 µM] (inactive).

For `COc1cccc(CNC(=O)Nc2ccc(-c3nc(-c4cc(C)ccc4C)co3)cc2)c1`, the max activity is 7.66% [at 0.16 µM] (inactive).

Consider `CCc1ccc(NC(=O)Nc2ccc(-c3nc(-c4ccccc4)co3)cc2)cc1`, for which the max activity was 8.96% (inactive).

Take `CCc1cccc(Nc2nc(-c3ccc(OC)cc3)nc3ccccc23)c1`: the max activity was 18.8% [at 0.35 µM] (inactive).

Consider `Cc1cccc(-c2nc(Cn3c(=O)c4c(C)cc(C)nc4n(-c4ccccc4)c3=O)c(C)o2)c1`, for which the max activity is -12.2% [at 0.35 µM] (inactive).

Take `COc1ccc(NC(=O)Nc2ccc(-c3nc(-c4ccc(C)cc4C)co3)cc2)cc1OC`: the max activity was 23.8% (inactive).

For `Cc1ccccc1-c1nc(CN2CCN(C(=O)Nc3ccccc3C(F)(F)F)CC2)c(C)o1`, the max activity was 9.13% [at 0.16 µM] (inactive).

Take `COc1ccc(-c2nc(CN(c3ccc(C)cc3)S(=O)(=O)c3cccs3)c(C)o2)cc1`: the max activity is -6.38% [at 0.16 µM] (inactive).

Turning to `COc1ccc(N(Cc2nc(-c3ccc(C)cc3)oc2C)S(=O)(=O)c2cccs2)cc1`, the max activity was 9.59% [at 0.35 µM] (inactive).

For the compound `COc1ccc(N(Cc2nc(-c3ccc(OC(C)C)cc3)oc2C)S(=O)(=O)c2cccs2)cc1`, the max activity is -11.1% [at 0.35 µM] (inactive).

Regarding `Cc1oc(-c2ccc(OC(C)C)cc2)nc1CN(c1ccccc1)S(=O)(=O)c1cccs1`, the max activity is 21% (inactive).

In the case of `CCOc1ccc(N(Cc2nc(-c3cccc(C)c3)oc2C)S(=O)(=O)c2cccs2)cc1`, the max activity is 11.4% [at 10 µM] (inactive).

On to `CCOc1ccc(-c2nc(CN(c3ccc(OCC)cc3)S(=O)(=O)c3cccs3)c(C)o2)cc1`, for which the max activity is 4% (inactive).

On to `CC(C)NC(=O)CC1Nc2c3ccccc3nc(=S)n2C1=O` (stereo not drawn), for which the max activity was 98.4% (inactive).

`COc1ccc(C(=O)/C=C/c2cc(C(=O)O)cc3c2OCOC3)c(O)c1`: the max activity was 24.8% [at 10 µM] (inactive).

As for `CCn1cc(CN2CCCC2c2cc(C(C)C)on2)c2cc(OC)ccc21` (stereo not drawn), the max activity is 7.79% [at 2.6 µM] (inactive).

Turning to `Cc1cccc(-c2nc(Cn3nnc(-c4nc(-c5cccc(Cl)c5)no4)c3C)c(C)o2)c1`, the max activity was 8.17% [at 2.6 µM] (inactive).

Take `O=C(C1CCC1)N1CC[C@H]2CN(Cc3cccc(Cl)c3)S(=O)(=O)[C@@H]2CC1`: the max activity was -9.19% (inactive).

Turning to `CCCc1ccc(S(=O)(=O)N2CCc3nc(-c4ccc(OC)cc4)sc3C2)cc1`, the max activity was 13.1% [at 0.16 µM] (inactive).

As to `O=C(Cc1ccccc1Cl)Nc1ccc(-c2nc(-c3ccccc3)co2)cc1`, the max activity is 20.3% [at 2.6 µM] (inactive).

These data come from PubChem BioAssay AID1259418 (Broad Institute, 2018).
